From PubChem BioAssay AID651871 (Sanford-Burnham Center for Chemical Genomics, 2012)

system: HL-1; assay: cardiomyocyte survival under oxidative or metabolic stress – cell-based, panel, H9c2 and HL-1, ATP luminescence, set 2, SAR follow-up (AID 651871); conditions: H9c2/HL-1 cardiomyocytes, 2-deoxyglucose stress, with 2-deoxyglucose, run 6, at 79 µM (top of the series);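 note: cells exposed to stressor for 2 h before ATP readout; reference of the scale not given here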

| SMILES | activity (protection/inhibition) [%] |
| --- | --- |
| CCOC(=O)c1cccc(NC(=O)CNC(=O)c2cc(-c3cc(OC)c(OC)c(OC)c3)nc3ccccc23)c1 | 74.8 |
| COc1ccc2c(c1OC)C(=O)N1c3ccccc3C(=O)N(Cc3cccc(Cl)c3Cl)C21 (stereo not drawn) | -11.4 |
| COc1ccc2nc(-c3cc(OC)c(OC)c(OC)c3)cc(C(=O)NCC(=O)Nc3ccc(C(C)=O)cc3)c2c1 | 61.1 |
